Results reported in paper PMC7862700, “An all-to-all approach to the identification of sequence-specific readers for epigenetic DNA modifications on cytosine”.

Key:
Test in all cases: DAPPL (digital affinity profiling via proximity ligation, sequencing); 10 mM Tris-HCl pH 7.5, 50 mM NaCl, 1 mM DTT, 4% glycerol, room temperature, 30 min; GST-TFs on glutathione beads, 16-mer random dsDNA library, 0.1% formaldehyde crosslink after washing; high values mean tight binding
FEV = molecular target: T1, FEV (Homo sapiens, UniProt Q99581 1-238); details: protein: recombinant; tags: N-terminal GST; dsDNA, one strand shown
T1 sequence: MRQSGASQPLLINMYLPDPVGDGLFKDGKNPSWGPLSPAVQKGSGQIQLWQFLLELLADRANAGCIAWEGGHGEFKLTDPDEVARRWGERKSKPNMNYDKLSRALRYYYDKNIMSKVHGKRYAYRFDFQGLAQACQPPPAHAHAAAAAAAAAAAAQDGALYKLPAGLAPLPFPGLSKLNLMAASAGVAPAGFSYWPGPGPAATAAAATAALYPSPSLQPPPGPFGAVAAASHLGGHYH
In short: (§1)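 The binding signal reported is, for every hexamer, its read frequency for a factor over its read frequency for the tag-only sample. Reads came from pools of yeast-expressed, GST-fused human transcription factors on glutathione beads, barcoded with DNA and mixed with that sample, which were incubated with 200 nmole of a random double-stranded 16-mer DNA library in Tris/NaCl/DTT/glycerol buffer at room temperature for 30 min. After washing, the pools were crosslinked with 0.1% formaldehyde, proximity-ligated with BsaI/T4 ligase for 1 h at 37 °C, PCR-amplified and sequenced on an Illumina NextSeq500.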

ETV5 = ETV5 (Homo sapiens, UniProt P41161 1-510); details: protein: recombinant; tags: N-terminal GST; dsDNA, one strand shown
ETV5, sequence (P41161 whole entry): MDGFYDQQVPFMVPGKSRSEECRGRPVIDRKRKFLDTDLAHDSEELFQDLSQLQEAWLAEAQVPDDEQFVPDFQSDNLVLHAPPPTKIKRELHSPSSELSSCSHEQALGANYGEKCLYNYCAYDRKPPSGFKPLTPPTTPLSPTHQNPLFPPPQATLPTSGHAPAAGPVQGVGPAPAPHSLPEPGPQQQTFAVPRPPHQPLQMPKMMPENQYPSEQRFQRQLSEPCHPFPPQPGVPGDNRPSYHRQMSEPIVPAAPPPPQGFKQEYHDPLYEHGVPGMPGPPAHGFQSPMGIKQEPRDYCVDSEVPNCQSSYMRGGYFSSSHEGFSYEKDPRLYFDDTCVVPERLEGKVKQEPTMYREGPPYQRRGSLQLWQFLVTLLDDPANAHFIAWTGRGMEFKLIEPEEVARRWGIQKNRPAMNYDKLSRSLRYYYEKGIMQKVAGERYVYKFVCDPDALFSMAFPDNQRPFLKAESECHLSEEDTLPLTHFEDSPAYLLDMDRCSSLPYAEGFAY
In short: as §1

HSF1 = HSF1 (Homo sapiens, UniProt Q00613 1-529); details: protein: recombinant; tags: N-terminal GST; chain copies: 3; dsDNA, one strand shown
HSF1, sequence (Q00613 whole entry): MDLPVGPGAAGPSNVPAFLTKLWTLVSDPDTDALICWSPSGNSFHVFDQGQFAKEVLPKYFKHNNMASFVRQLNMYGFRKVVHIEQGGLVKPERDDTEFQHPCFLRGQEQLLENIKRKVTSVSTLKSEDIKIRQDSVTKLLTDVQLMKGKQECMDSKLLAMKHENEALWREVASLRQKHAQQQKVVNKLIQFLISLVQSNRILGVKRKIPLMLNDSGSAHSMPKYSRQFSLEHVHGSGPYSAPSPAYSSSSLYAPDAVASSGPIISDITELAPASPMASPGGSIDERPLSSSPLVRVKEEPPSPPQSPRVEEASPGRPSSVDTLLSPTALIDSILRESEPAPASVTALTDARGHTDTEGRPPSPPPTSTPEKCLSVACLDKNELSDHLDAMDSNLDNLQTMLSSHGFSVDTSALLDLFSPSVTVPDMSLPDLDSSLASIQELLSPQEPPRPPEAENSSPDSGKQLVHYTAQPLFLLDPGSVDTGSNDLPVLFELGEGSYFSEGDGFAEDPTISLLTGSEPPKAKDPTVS
In short: as §1

SPIC = molecular target: T2, SPIC (Homo sapiens, UniProt Q8N5J4 1-248); details: protein: recombinant; tags: N-terminal GST; dsDNA, one strand shown
T2 sequence: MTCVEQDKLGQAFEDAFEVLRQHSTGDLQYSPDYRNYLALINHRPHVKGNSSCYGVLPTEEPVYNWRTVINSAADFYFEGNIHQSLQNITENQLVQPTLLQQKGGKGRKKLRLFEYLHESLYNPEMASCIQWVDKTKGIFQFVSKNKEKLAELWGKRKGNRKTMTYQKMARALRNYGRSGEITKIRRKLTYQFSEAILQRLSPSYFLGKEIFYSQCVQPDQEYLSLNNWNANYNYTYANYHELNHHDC
In short: as §1

ELF4 = ELF4 (Homo sapiens, UniProt Q99607 1-663); details: protein: recombinant; tags: N-terminal GST; dsDNA, one strand shown
ELF4, sequence (Q99607 whole entry): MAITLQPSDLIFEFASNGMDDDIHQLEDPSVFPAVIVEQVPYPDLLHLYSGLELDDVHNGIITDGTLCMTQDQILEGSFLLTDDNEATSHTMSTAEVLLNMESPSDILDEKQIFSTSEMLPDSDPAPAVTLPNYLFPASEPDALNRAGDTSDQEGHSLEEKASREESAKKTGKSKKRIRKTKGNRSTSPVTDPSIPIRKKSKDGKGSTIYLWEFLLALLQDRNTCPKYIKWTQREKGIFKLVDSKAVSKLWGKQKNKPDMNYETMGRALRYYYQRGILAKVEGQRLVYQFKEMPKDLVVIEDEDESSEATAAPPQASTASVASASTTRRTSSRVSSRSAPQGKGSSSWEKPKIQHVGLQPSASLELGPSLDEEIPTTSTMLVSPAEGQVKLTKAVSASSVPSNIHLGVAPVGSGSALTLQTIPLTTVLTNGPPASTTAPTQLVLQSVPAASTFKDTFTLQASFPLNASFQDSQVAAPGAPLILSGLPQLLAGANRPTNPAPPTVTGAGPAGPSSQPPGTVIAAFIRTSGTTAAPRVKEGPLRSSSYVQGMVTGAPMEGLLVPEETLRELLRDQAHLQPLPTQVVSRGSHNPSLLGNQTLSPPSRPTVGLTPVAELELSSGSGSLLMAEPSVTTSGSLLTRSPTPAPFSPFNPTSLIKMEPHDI
In short: as §1

ELK4 = molecular target: T3, ELK4 (Homo sapiens, UniProt P28324-2 1-405); details: protein: recombinant; tags: N-terminal GST; dsDNA, one strand shown
T3 sequence: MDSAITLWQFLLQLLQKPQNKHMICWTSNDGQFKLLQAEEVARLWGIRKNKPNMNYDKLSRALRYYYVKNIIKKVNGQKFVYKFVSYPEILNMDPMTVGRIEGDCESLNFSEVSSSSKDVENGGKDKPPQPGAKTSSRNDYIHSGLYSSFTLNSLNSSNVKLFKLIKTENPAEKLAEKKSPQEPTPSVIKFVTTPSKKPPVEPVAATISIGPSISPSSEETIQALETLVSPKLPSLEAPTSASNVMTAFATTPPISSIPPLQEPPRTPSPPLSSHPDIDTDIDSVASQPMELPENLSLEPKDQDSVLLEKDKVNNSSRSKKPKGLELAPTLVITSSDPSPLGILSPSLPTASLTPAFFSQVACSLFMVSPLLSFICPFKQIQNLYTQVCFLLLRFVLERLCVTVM
In short: as §1

ETV2 = molecular target: T4, ETV2 (Homo sapiens, UniProt O00321 1-342); details: protein: recombinant; tags: N-terminal GST; dsDNA, one strand shown
T4 sequence: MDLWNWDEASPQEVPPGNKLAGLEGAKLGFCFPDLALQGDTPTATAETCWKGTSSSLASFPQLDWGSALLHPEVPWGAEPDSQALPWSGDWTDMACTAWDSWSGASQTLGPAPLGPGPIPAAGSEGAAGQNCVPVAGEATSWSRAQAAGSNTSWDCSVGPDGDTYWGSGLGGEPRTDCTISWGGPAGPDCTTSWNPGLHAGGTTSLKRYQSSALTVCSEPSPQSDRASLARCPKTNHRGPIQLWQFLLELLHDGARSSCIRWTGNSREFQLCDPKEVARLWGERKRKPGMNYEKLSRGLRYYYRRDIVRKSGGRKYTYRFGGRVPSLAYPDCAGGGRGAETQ
In short: as §1

ELF3 = molecular target: T5, ELF3 (Homo sapiens, UniProt P78545 1-371); details: protein: recombinant; tags: N-terminal GST; dsDNA, one strand shown
T5 sequence: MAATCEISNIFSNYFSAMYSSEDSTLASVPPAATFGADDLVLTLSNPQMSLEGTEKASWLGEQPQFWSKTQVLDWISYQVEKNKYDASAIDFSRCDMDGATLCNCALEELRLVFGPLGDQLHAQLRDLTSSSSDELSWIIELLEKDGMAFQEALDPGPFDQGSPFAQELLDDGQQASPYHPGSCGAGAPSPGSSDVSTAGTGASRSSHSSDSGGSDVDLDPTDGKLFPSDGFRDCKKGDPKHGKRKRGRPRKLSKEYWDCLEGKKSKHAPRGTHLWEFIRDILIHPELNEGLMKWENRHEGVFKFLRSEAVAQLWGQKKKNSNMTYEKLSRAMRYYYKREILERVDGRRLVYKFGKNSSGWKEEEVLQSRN
In short: as §1

CRX = CRX (Homo sapiens, UniProt O43186 1-299); details: protein: recombinant; tags: N-terminal GST; dsDNA, one strand shown
CRX, sequence (O43186 whole entry): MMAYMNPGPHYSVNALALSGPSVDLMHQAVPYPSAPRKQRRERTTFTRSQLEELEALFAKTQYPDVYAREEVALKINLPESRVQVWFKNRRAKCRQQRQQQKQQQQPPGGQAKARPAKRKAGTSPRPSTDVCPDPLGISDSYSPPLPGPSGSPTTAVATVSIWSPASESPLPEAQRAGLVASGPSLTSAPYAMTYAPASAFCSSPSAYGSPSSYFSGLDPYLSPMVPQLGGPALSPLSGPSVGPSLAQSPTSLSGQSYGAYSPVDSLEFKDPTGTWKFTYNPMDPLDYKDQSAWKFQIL
In short: as §1

ETV1 = ETV1 (Homo sapiens, UniProt P50549 1-477); details: protein: recombinant; tags: N-terminal GST; dsDNA, one strand shown
ETV1, sequence (P50549 whole entry): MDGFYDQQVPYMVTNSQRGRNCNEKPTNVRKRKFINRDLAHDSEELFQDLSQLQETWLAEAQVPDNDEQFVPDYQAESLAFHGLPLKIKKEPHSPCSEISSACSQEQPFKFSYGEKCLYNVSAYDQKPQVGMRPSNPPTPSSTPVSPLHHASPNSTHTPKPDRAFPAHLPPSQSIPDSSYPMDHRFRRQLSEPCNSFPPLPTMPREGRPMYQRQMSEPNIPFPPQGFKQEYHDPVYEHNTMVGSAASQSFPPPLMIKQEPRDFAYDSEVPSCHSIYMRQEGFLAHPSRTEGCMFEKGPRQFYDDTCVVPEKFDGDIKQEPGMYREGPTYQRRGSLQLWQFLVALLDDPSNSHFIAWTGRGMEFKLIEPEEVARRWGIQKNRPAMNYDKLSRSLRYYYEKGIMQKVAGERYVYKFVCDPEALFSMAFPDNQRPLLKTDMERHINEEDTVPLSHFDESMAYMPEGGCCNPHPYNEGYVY
In short: as §1

ERF = molecular target: T6, ERF (Homo sapiens, UniProt P50548 1-548); details: protein: recombinant; tags: N-terminal GST; dsDNA, one strand shown
T6 sequence: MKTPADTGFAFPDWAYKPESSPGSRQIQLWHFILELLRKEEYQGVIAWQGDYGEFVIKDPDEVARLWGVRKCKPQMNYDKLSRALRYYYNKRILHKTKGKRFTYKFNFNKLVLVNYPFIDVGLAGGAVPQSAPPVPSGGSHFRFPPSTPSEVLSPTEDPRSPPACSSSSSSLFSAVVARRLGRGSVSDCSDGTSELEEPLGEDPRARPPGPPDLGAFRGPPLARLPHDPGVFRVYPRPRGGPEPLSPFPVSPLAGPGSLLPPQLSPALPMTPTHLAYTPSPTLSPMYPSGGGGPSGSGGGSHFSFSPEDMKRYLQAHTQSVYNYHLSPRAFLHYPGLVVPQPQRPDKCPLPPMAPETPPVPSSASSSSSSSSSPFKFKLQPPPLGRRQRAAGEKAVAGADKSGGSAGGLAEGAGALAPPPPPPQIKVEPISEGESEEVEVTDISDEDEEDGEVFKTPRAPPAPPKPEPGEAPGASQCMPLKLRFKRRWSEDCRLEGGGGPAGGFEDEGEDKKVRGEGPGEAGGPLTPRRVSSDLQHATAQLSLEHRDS
In short: as §1

ETV3L = molecular target: T7, ETV3L (Homo sapiens, UniProt Q6ZN32 1-361); details: protein: recombinant; tags: N-terminal GST; dsDNA, one strand shown
T7 sequence: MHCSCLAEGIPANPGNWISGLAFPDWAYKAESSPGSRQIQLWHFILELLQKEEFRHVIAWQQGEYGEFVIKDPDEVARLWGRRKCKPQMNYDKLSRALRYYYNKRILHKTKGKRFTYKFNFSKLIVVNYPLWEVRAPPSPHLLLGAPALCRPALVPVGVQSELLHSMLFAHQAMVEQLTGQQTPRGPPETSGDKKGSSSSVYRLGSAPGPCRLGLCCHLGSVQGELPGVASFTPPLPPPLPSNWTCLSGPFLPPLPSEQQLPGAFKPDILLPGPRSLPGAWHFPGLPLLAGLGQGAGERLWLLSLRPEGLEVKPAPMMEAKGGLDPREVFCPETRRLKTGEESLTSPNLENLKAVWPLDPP
In short: as §1

ETS2 = molecular target: T8, ETS2 (Homo sapiens, UniProt P15036 1-469); details: protein: recombinant; tags: N-terminal GST; dsDNA, one strand shown
T8 sequence: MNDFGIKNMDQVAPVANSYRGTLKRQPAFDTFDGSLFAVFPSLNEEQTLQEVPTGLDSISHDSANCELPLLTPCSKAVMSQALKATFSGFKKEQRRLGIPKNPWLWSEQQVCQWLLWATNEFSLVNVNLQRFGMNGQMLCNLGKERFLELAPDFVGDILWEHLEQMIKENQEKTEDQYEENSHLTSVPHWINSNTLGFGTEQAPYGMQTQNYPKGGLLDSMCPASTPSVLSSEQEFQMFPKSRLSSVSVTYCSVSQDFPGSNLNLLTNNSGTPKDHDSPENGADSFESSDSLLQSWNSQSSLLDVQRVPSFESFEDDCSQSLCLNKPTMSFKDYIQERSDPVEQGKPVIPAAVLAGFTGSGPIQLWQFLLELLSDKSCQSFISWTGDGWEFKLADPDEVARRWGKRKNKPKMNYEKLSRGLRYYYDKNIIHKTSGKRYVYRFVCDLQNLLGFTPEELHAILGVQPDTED
In short: as §1

SPDEF = molecular target: T9, SPDEF (Homo sapiens, UniProt O95238 1-335); details: protein: recombinant; tags: N-terminal GST; dsDNA, one strand shown
T9 sequence: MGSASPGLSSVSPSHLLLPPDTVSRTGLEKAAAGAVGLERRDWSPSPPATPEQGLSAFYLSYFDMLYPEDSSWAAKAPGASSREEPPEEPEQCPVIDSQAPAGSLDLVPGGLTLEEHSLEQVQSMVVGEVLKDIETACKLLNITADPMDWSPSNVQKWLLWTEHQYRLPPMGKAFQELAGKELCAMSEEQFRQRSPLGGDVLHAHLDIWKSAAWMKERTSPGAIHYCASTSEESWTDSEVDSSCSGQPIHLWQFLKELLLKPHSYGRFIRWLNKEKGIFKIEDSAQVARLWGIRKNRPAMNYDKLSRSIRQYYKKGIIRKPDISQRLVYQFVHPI
In short: as §1

ETV7 = molecular target: T10, ETV7 (Homo sapiens, UniProt Q9Y603 1-341); details: protein: recombinant; tags: N-terminal GST; dsDNA, one strand shown
T10 sequence: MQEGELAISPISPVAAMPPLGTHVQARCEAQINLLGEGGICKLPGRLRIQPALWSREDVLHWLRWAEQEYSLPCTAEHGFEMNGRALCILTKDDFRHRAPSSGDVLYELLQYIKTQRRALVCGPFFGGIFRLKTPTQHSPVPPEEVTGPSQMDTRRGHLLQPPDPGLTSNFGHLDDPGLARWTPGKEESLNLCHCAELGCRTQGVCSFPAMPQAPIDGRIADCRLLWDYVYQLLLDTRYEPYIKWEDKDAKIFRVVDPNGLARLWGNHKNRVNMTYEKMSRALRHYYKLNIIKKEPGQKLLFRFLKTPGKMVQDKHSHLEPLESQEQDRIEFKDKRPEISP
In short: as §1

ELF5 = molecular target: T11, ELF5 (Homo sapiens, UniProt Q9UKW6-2 1-255); details: protein: recombinant; tags: N-terminal GST; dsDNA, one strand shown
T11 sequence: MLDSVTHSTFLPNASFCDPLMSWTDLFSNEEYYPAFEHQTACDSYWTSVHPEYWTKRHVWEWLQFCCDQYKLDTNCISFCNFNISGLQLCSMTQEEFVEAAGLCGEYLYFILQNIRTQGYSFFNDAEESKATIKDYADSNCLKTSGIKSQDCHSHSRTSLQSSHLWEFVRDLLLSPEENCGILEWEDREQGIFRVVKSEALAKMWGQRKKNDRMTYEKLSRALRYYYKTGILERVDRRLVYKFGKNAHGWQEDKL
In short: as §1

ETV3 = molecular target: T12, ETV3 (Homo sapiens, UniProt P41162-2 1-143); details: protein: recombinant; tags: N-terminal GST; dsDNA, one strand shown
T12 sequence: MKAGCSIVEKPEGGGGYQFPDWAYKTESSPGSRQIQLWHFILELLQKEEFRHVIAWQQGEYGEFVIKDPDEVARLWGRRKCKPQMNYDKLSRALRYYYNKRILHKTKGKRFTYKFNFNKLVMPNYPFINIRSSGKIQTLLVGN
In short: as §1

ETV6 = ETV6 (Homo sapiens, UniProt P41212 1-452); details: protein: recombinant; tags: N-terminal GST; dsDNA, one strand shown
ETV6, sequence (P41212 whole entry): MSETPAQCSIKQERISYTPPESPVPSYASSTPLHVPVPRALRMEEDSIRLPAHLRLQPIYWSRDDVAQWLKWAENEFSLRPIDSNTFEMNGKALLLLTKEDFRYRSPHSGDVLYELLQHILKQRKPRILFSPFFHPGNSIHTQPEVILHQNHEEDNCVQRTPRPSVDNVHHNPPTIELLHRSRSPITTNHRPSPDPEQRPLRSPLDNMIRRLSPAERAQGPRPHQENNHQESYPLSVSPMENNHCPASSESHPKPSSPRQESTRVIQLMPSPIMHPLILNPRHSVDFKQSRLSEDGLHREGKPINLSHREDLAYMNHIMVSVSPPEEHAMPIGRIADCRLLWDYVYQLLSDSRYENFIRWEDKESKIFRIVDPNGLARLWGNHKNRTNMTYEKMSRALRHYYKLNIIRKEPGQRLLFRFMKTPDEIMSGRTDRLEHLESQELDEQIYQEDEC
In short: as §1

Sequence	binding signal (FEV)	binding signal (ETV5)	binding signal (HSF1)	binding signal (SPIC)	binding signal (ELF4)	binding signal (ELK4)	binding signal (ETV2)	binding signal (ELF3)	binding signal (CRX)	binding signal (ETV1)	binding signal (ERF)	binding signal (ETV3L)	binding signal (ETS2)	binding signal (SPDEF)	binding signal (ETV7)	binding signal (ELF5)	binding signal (ETV3)	binding signal (ETV6)
TACCTT	1.34 fold enrichment (6-mer frequency, TF over GST control)	1.4 fold enrichment (6-mer frequency, TF over GST control)	1.3 fold enrichment (6-mer frequency, TF over GST control)	1.3 fold enrichment (6-mer frequency, TF over GST control)	1.38 fold enrichment (6-mer frequency, TF over GST control)	1.46 fold enrichment (6-mer frequency, TF over GST control)	1.6 fold enrichment (6-mer frequency, TF over GST control)	1.31 fold enrichment (6-mer frequency, TF over GST control)	1.55 fold enrichment (6-mer frequency, TF over GST control)	1.5 fold enrichment (6-mer frequency, TF over GST control)	1.51 fold enrichment (6-mer frequency, TF over GST control)	1.34 fold enrichment (6-mer frequency, TF over GST control)	1.44 fold enrichment (6-mer frequency, TF over GST control)	1.39 fold enrichment (6-mer frequency, TF over GST control)	1.37 fold enrichment (6-mer frequency, TF over GST control)	1.49 fold enrichment (6-mer frequency, TF over GST control)	1.29 fold enrichment (6-mer frequency, TF over GST control)	1.5 fold enrichment (6-mer frequency, TF over GST control)
TCTAAG	1.13 fold enrichment (6-mer frequency, TF over GST control)	1.3 fold enrichment (6-mer frequency, TF over GST control)	1.49 fold enrichment (6-mer frequency, TF over GST control)	1.21 fold enrichment (6-mer frequency, TF over GST control)	1.25 fold enrichment (6-mer frequency, TF over GST control)	1.2 fold enrichment (6-mer frequency, TF over GST control)	1.29 fold enrichment (6-mer frequency, TF over GST control)	1.27 fold enrichment (6-mer frequency, TF over GST control)	1.86 fold enrichment (6-mer frequency, TF over GST control)	1.25 fold enrichment (6-mer frequency, TF over GST control)	1.25 fold enrichment (6-mer frequency, TF over GST control)	1.17 fold enrichment (6-mer frequency, TF over GST control)	1.23 fold enrichment (6-mer frequency, TF over GST control)	1.1 fold enrichment (6-mer frequency, TF over GST control)	1.29 fold enrichment (6-mer frequency, TF over GST control)	1.23 fold enrichment (6-mer frequency, TF over GST control)	1.24 fold enrichment (6-mer frequency, TF over GST control)	1.17 fold enrichment (6-mer frequency, TF over GST control)
